Experimental data from PubChem BioAssay (Tox21).
Where “and” joins values, the source holds several entries; their conditions need not be identical. Equal values may be shown once. Records with an inconclusive call do not appear. Where a call stands in place of a potency, no number is given. Calls of active or inactive are those of the source. Unless noted, calls come from the whole dose curve; as a rule, active = well fitted cell-killing curve with a large enough effect in the repeat runs (not every such curve was filed as active); inconclusive = weak or mixed curves, or effect the other way; inactive = no such curve, though single readings can be large or run the other way.

Target: Bile acid receptor (Homo sapiens) (UniProt Q96RI1)
Experiment: qHTS assay to identify small molecule agonists of the farnesoid-X-receptor (FXR) signaling pathway (AID 743220; active = well fitted activation curve with a large enough effect in the signal ratio in the repeat runs, not every such curve was filed as active; the % refers to the signal ratio)
Details: HEK293T FXR-UAS-bla, beta-lactamase FRET ratio, 16 h; series mostly up to 62.6 µM
Summary of the method: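 Beta-lactamase reporter under UAS control in GeneBLAzer FXR HEK 293T cells (5000/well) measured with LiveBLAzer FRET substrate after 2 h at room temperature. Compound exposure lasted 16 h at 37C.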

Chain of Bile acid receptor (Homo sapiens) (Q96RI1 whole entry, looked up): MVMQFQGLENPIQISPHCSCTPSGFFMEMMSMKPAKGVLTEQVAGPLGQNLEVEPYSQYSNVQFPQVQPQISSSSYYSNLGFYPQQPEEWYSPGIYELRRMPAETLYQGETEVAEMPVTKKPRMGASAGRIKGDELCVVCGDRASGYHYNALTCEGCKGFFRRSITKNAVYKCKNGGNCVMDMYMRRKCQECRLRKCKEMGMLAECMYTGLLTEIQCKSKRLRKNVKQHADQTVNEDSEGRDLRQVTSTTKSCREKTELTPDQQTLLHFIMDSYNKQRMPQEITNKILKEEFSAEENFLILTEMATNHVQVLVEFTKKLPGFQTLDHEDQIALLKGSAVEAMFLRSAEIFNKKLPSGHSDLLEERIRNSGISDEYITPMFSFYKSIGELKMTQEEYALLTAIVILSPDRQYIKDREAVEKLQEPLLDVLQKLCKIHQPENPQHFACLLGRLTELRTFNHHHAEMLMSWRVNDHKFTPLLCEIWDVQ

| SMILES | outcome |
| --- | --- |
| c1ccc2sc(SSN3CCOCC3)nc2c1 | inactive |
| CN(C)c1nc(N(C)C)nc(N(C)C)n1 | inactive |
| CC(C)(C)NC(=O)[C@H]1CC[C@H]2[C@@H]3CC[C@H]4NC(=O)C=C[C@]4(C)[C@H]3CC[C@]12C | inactive |
| NC=O | inactive |
| O=C(Nc1ccc(Cl)cc1)Nc1ccc(Cl)c(Cl)c1 | inactive |
| COC(C)COC(C)COC(C)CO (stereo not drawn) | inactive |
| Nc1ncnc2nc[nH]c12 | inactive |
| OCCO | inactive |
| COc1ccc(C(=O)CC(=O)c2ccc(C(C)(C)C)cc2)cc1 | inactive |
| CCCCc1oc2ccccc2c1C(=O)c1cc(I)c(OCCN(CC)CC)c(I)c1 | inactive |
| Cc1c(OCC(F)(F)F)ccnc1CS(=O)c1nc2ccccc2[nH]1 (stereo not drawn) | inactive |
| O=CCCCC=O | inactive |
| Cc1cccc(N(C)C(=S)Oc2ccc3ccccc3c2)c1 | inactive |
| Cc1cc2nc3c(=O)[nH]c(=O)nc-3n(C[C@H](O)[C@H](O)[C@H](O)CO)c2cc1C | inactive |

Tested on: not listed separately
Experiment: qHTS assay to identify small molecule antagonists of the farnesoid-X-receptor (FXR) signaling pathway - cell viability counter screen (AID 743221); note: nearly all actives have a fitted effect of over 50% in size; note: potency is the fitted concentration of half-maximal effect
Details: FXR-bla HEK293T viability, CellTiter-Glo luminescence, 16 h; series mostly up to 62.6 µM
Summary of the method: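 In GeneBLAzer FXR-UAS-bla HEK 293T cells stimulated with 50 uM chenodeoxycholic acid (final), compounds acted for 16 h at 37 C. Viability was assessed afterwards by CellTiter-Glo luminescence.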

| SMILES | Potency |
| --- | --- |
| c1ccc2sc(SSN3CCOCC3)nc2c1 | inactive |
| Nc1ncn([C@@H]2O[C@H](CO)[C@@H](O)[C@H]2O)c(=O)n1 | inactive |
| CN(C)c1nc(N(C)C)nc(N(C)C)n1 | inactive |
| CN(C)CCN(Cc1cccs1)c1ccccn1 | inactive |
| CC(C)(C)NC(=O)[C@H]1CC[C@H]2[C@@H]3CC[C@H]4NC(=O)C=C[C@]4(C)[C@H]3CC[C@]12C | inactive |
| CCCCC(CC)COCC1CO1 (stereo not drawn) | inactive |
| COC(=O)Nc1nc2ccc(S(=O)c3ccccc3)cc2[nH]1 (stereo not drawn) | inactive |
| c1cc(-c2ccncc2)ccn1 | inactive |
| OC[C@H]1O[C@@H]2O[C@H]3[C@H](O)[C@@H](O)[C@@H](O[C@H]4[C@H](O)[C@@H](O)[C@@H](O[C@H]5[C@H](O)[C@@H](O)[C@@H](O[C@H]6[C@H](O)[C@@H](O)[C@@H](O[C@H]7[C@H](O)[C@@H](O)[C@@H](O[C@H]8[C@H](O)[C@@H](O)[C@@H](O[C@H]1[C@H](O)[C@H]2O)O[C@@H]8CO)O[C@@H]7CO)O[C@@H]6CO)O[C@@H]5CO)O[C@@H]4CO)O[C@@H]3CO | inactive |
| NC=O | inactive |
| c1ccc2cc(Nc3ccc(Nc4ccc5ccccc5c4)cc3)ccc2c1 | inactive |
| COC(C)COC(C)COC(C)CO (stereo not drawn) | inactive |
| CC(=O)CC/C=C(\C)CCC=C(C)C | inactive |
| Nc1ccc(Nc2ccccc2)cc1 | inactive |
| Nc1ncnc2nc[nH]c12 | inactive |
| OCCO | inactive |
| O=C1OC2(c3cc(Br)c(O)c(Br)c3Oc3c2cc(Br)c(O)c3Br)c2c(Cl)c(Cl)c(Cl)c(Cl)c21 | inactive |
| CCCCOCCOCCO | inactive |

| SMILES | Potency |
| --- | --- |
| Cc1c(C(N)=O)cc([N+](=O)[O-])cc1[N+](=O)[O-] | inactive |
| COc1ccc(C(=O)CC(=O)c2ccc(C(C)(C)C)cc2)cc1 | inactive |
| CCC(C)c1ccccc1O (stereo not drawn) | inactive |
| Nc1ccccc1N | inactive |
| CC(=O)C1(C)CC2=C(CCCC2(C)C)CC1C (stereo not drawn) | inactive |
| OC1CCCCCCCCCCC1 | inactive |
| CCCCc1oc2ccccc2c1C(=O)c1cc(I)c(OCCN(CC)CC)c(I)c1 | 34.9 µM (active) and 29.8 µM (active) |
| Cc1c(OCC(F)(F)F)ccnc1CS(=O)c1nc2ccccc2[nH]1 (stereo not drawn) | inactive |
| O=C(c1ccccc1)c1ccccc1O | inactive |
| O=CCCCC=O | inactive |
| NNc1ccc(C(=O)O)cc1 | inactive |
| O=Cc1ccccc1O | inactive |
| Cc1cccc(N(C)C(=S)Oc2ccc3ccccc3c2)c1 | inactive |
| Cc1cc2nc3c(=O)[nH]c(=O)nc-3n(C[C@H](O)[C@H](O)[C@H](O)CO)c2cc1C | inactive |
| COc1cccc2c1C(=O)c1c(O)c3c(c(O)c1C2=O)C[C@@](O)(C(=O)CO)C[C@@H]3O[C@H]1C[C@H](N)[C@H](O)[C@H](C)O1 | inactive |
| CN(C)C(=N)N=C(N)N | inactive |
| CC(=O)O[C@]1(C(C)=O)CC[C@H]2[C@@H]3C=C(Cl)C4=CC(=O)[C@@H]5C[C@@H]5[C@]4(C)[C@H]3CC[C@@]21C | inactive |

Target: Vitamin D3 receptor (Homo sapiens) (UniProt P11473)
Experiment: qHTS assay to identify small molecule agonists of the vitamin D receptor (VDR) signaling pathway (AID 743222; calls by dose curve)
Details: HEK293T VDR-UAS-bla, beta-lactamase FRET ratio, 16 h; series mostly up to 63.5 µM
Summary of the method: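 VDR-bla cells were seeded, left 4 h, treated with compounds in DMSO for 16 h, incubated 2 h at RT with B/G FRET substrate, and read for fluorescence.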

Chain of Vitamin D3 receptor (Homo sapiens) (P11473 whole entry, looked up): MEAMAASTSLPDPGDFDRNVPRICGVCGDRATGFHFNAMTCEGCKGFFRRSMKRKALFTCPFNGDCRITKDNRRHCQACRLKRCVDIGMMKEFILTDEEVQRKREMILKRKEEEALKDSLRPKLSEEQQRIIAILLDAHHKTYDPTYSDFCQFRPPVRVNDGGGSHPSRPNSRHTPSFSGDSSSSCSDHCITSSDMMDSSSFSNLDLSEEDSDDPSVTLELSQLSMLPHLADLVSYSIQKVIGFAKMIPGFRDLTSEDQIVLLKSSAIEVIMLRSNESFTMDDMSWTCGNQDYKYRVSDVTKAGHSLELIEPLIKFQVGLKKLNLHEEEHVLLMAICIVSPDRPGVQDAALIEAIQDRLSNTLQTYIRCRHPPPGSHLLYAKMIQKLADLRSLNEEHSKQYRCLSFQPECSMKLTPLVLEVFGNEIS

| SMILES | outcome |
| --- | --- |
| Nc1ncn([C@@H]2O[C@H](CO)[C@@H](O)[C@H]2O)c(=O)n1 | inactive |
| CN(C)c1nc(N(C)C)nc(N(C)C)n1 | inactive |
| CN(C)CCN(Cc1cccs1)c1ccccn1 | inactive |
| CC(C)(C)NC(=O)[C@H]1CC[C@H]2[C@@H]3CC[C@H]4NC(=O)C=C[C@]4(C)[C@H]3CC[C@]12C | inactive |
| CCCCC(CC)COCC1CO1 (stereo not drawn) | inactive |
| COC(=O)Nc1nc2ccc(S(=O)c3ccccc3)cc2[nH]1 (stereo not drawn) | inactive |
| c1cc(-c2ccncc2)ccn1 | inactive |
| NC=O | inactive |
| c1ccc2cc(Nc3ccc(Nc4ccc5ccccc5c4)cc3)ccc2c1 | inactive |
| COC(C)COC(C)COC(C)CO (stereo not drawn) | inactive |
| CC(=O)CC/C=C(\C)CCC=C(C)C | inactive |
| Nc1ncnc2nc[nH]c12 | inactive |
| OCCO | inactive |
| CCCCOCCOCCO | inactive |
| Cc1c(C(N)=O)cc([N+](=O)[O-])cc1[N+](=O)[O-] | inactive |
| COc1ccc(C(=O)CC(=O)c2ccc(C(C)(C)C)cc2)cc1 | inactive |
| CCC(C)c1ccccc1O (stereo not drawn) | inactive |
| Nc1ccccc1N | inactive |
| CC(=O)C1(C)CC2=C(CCCC2(C)C)CC1C (stereo not drawn) | inactive |
| O=C(c1ccccc1)c1ccccc1O | inactive |
| O=CCCCC=O | inactive |
| NNc1ccc(C(=O)O)cc1 | inactive |
| O=Cc1ccccc1O | inactive |
| Cc1cccc(N(C)C(=S)Oc2ccc3ccccc3c2)c1 | inactive |
